Screening results (PubChem)
In the library only some 7.2% were active in any assay of this set; here they are far more common.
RE007 growth inh = qHTS Assay for Inhibitors of the HIV-1 protein Vpr. S. pombe RE007 Vpr strain, BacTiter-Glo ATP luminescence, 24 h. Potency, µM (titrated, usually from 92.2 µM), for the others: top-dose activity change, negative = less growth, most hits filed as inhibitors. 360,000 compounds, 0.21% hits. AID 651644, 2012; active = well fitted falling curve with a large enough effect; inconclusive = small, poorly fitted or top-dose-only effect; inactive = no such curve, though single readings can be large or run the other way; also: nearly all actives have a fitted effect of over 50% in size
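Fission yeast RE007 carrying one integrated HIV-1 vpr copy, seeded at OD 0.01 in PMG+AL medium with 23 nL pinned compound. Grown 24 h at 30 degrees; viability read by BacTiter-Glo luminescence after 5 min.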
Sm TGR block = qHTS Assay for the Inhibitors of Schistosoma Mansoni Peroxiredoxins. purified TGR, DTNB reduction, TNB absorbance 405 nm. Potency, µM (doses to about 114 µM), inactives show at the top dose activity change, negative = inhibition, actives largely listed as inhibitors. 360,000 compounds, 3% hits. AID 485364, 2010; also: nearly all actives have a fitted effect of over 60% in size
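Kinetic colorimetric format: TGR-catalysed, NADPH-driven DTNB reduction monitored via TNB absorbance. Enzyme dispensed at 20 nM; compound exposure 15 min at room temperature before reaction start.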
Marburg entry inh = qHTS for inhibitors of binding or entry into cells for Marburg Virus; Marburg virus pseudotyped entry inhibition, cell reporter; Potency, µM (top dose mostly 37.8 µM), for inactives: at the top dose activity change, negative = inhibition, most hits filed as inhibitors; 300,000 compounds, 1.8% hits; AID 540276, 2011; calls by dose curve; tested in HEK293 cells
HCV inhibitor = qHTS Assay for Inhibitors of Hepatitis C Virus (HCV); Huh7.5.1 HCVcc-Cre infection, luciferase reporter, 44 h; Potency, µM (highest dose often 41.8 µM), for inactives: top-dose activity change, negative = inhibition, actives largely listed as inhibitors; 340,000 compounds, 3.4% hits; AID 651820, 2012
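Antiviral activity was scored by luciferase reporter output from cells infected with HCVcc-Cre (~0.5 moi) in presence of compound, 44 h infection period, cells seeded 1,000/well 4 h prior.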
LASV entry inh = qHTS for Inhibitors of binding or entry into cells for Lassa Virus | AID 540256, 2011 | Potency, µM (titrated, usually from 37.9 µM), for inactives: top-dose activity change, negative = inhibition, usual class: inhibitors | Lassa virus pseudotype entry inhibition, cell reporter | 300,000 compounds, 1.2% hits; calls by dose curve; tested in HEK293 cells; also: nearly all actives have a fitted effect of over 50% in size
FMDV antiviral = High Throughput Screening for Foot and Mouth Disease Virus Antivirals; 410,000 compounds, 1.2% hits; FMDV antiviral cell-based qHTS; Potency, µM (doses to about 57.9 µM), for inactives: at the highest dose activity change, negative = inhibition, usual class: inhibitors; calls by dose curve; tested in HEK293T cells; also: read-out not given here; nearly all actives have a fitted effect of over 45% in size
* hit, by the source's call; u = inconclusive; x = no result shown; [ ] = dose if it differs, or a comment. Unless noted, calls follow the shape of the dose curve; as a rule, active = well fitted curve in the direction sought with a large enough effect; inconclusive = small, poorly fitted or top-dose-only effect, or another doubt; inactive = no such curve, though single readings can be large; an effect the other way counts as inactive or inconclusive. % is scaled to controls: 0 for no effect and ±100 for the full control effect; potency is read from the fitted curve at half-maximal effect.

SMILES	RE007 growth inh	Sm TGR block	Marburg entry inh	HCV inhibitor	LASV entry inh	FMDV antiviral
CSc1cccc2sc(NC(=O)C3=COCCO3)nc12	12.4%	3.1%	21.2%[46.1 µM]	-17.3%	-25.1%	17.6%
Cc1ccc(NC(=O)CN2C(=O)CC(c3ccco3)Sc3ccccc32)cc1Cl (configuration not stated)	x	-6.9%	-0.7%[46.1 µM]	x	x	-8.1%
C=C1C(=O)O[C@H]2C[C@H]1[C@@H](OC(C)=O)C/C(C)=C/CC/C(C)=C\CC[C@]2(C)O	-20.7%	x	x	10µM*	x	7.08µM*
COc1ccccc1Nc1nc(N2CCOCC2)nc(N2CCOCC2)n1	-0.1%	3.1%	3.98µM*	u	-9.0%[46.1 µM]	-5.8%
C/C=C(\C)C(=O)NCCN1C2=NC[C@H](Cc3ccc(O)cc3)N2C[C@H]1Cc1ccc(O)cc1	-8.6%	50.1µM*	x	1.4%	x	-15.8%
COc1ccccc1[C@@]1(C)ON(c2ccccc2C(F)(F)F)C1=O	0.4%	0.0%	x	3.16µM*	x	u
COc1ccc(Cl)cc1N1C(=O)[C@@H]2C[C@H]1CN2Cc1nc2ccccc2nc1C	x	x	x	x	x	4.5%
COc1ccc(-c2cc(C(=O)NCc3ccco3)c3ccccc3n2)cc1	8.0%	39.8µM*	x	-13.1%	x	19.3%
CC(C)NC(=O)C1(C)CSCC(=O)N1C1CCN(Cc2ccccc2)CC1 (configuration not stated)	-11.4%	x	x	x	x	-11.6%
CC(=O)C(C)Oc1ccc2c3c(c(=O)oc2c1C)CCCC3 (configuration not stated)	u	-0.9%	2.5%	10µM*	-29.2%	-0.9%
CN1CCCC(C(=O)c2ccc(-c3ccccc3)cc2)C1 (configuration not stated)	-10.9%	-9.1%	x	-13.0%	x	17.4%
CCCCNC(=O)CCSc1nc(-c2ccc3c(c2)OCO3)cc(C(F)(F)F)n1	x	-3.1%	-24.1%[46.1 µM]	x	11.5%[46.1 µM]	-24.4%
CCOC(=O)C(=Cc1cc(=O)c(OC)co1)C(=O)OCC	-11.1%	u	u	10µM*	u	8.91µM*
CC(C)NC(=O)CN1C(=O)c2ccccc2S1(=O)=O	13.4%	4.5%	u	10.1%	12.5%	48.7%
Cc1ccc(O)c(C2=Nc3ccccc3N=C(c3cccc(F)c3)C2)c1	x	-6.0%	x	x	-1.8%[46.1 µM]	x
NC(=S)N/N=C/c1c[nH]c2ccc(OCc3ccccc3)cc12	-14.1%	0.7%	x	12.6µM*	x	u
Cn1c(=O)c2cn(-c3ccccc3)cc2n(C)c1=O	-9.0%	-3.6%	17.5%[46.1 µM]	0.8%	18.4%	10.7%
COc1ccc(NC(=O)C2Cc3c(-c4ccc(NC(C)=O)cc4)ccnc3O2)cc1OC (configuration not stated)	-10.2%[18.4 µM]	x	x	x	x	-14.0%
CCOC(=O)[C@H]1[C@H]2COc3ccc(C)cc3[C@@H]2N2C(=O)CN(Cc3ccco3)C(=O)[C@@]12C	3.9%	14.1µM*	x	-17.8%	x	-9.0%
CCNc1ncc2nc(-c3cccs3)c(=O)n(Cc3ccc(F)cc3)c2n1	x	x	x	x	x	1.8%
COc1ccc(S(=O)(=O)NCC(c2cccs2)S(=O)(=O)c2ccccc2)cc1OC (configuration not stated)	x	1µM*	x	x	-9.4%[46.1 µM]	47.7%
O=C(CCN1CCC(c2ccccc2)C1)c1ccc2c(c1)OCCO2 (configuration not stated)	u	0.1µM*	-5.7%	u	x	-16.0%
CCSc1nc2nn(-c3ccccc3)c(=O)c-2c2n1CCCCC2	-21.6%	3.8%	-0.4%	-10.6%	-2.7%	0.0%
O=C(Nc1ccc(Br)cc1)Nc1nc2c(s1)CCCCCC2	x	0.4%	x	x	2.5%[46.1 µM]	11.3%
Cc1occc1C(=O)NCc1ccccc1	-7.9%	u	12.1%	3.7%	12.6%	-3.5%
SMILES	RE007 growth inh	Sm TGR block	Marburg entry inh	HCV inhibitor	LASV entry inh	FMDV antiviral
Cn1cccc1CNC1CCCCC1	-10.7%	-2.8%	17.2%	2.4%	-3.0%	x
COc1cc(OC)cc(C(=O)Nc2ccc(NC(=O)c3ccco3)c(C)c2)c1	-15.1%	39.8µM*	u	u	-5.6%[46.1 µM]	0.0%
Cc1nc2ncccn2c1-c1csc(NCc2ccco2)n1	1.3%	-14.2%	-23.9%	u	1.7%	35.5µM*
Oc1c(C(c2ccccc2)N2CCC(O)CC2)sc2nc(-c3ccco3)nn12 (configuration not stated)	x	1.5%	x	x	-0.1%[46.1 µM]	-4.9%
CCOc1ccc2[nH]c(=O)c(CN(Cc3ccco3)C(CC)c3nnnn3Cc3ccccc3)cc2c1 (configuration not stated)	20.2%	15.8µM*	u	u	u	u
O=C(NC1CCCCC1)c1ccc(-c2ccccc2F)o1	-24.5%	x	u	0.708µM*	u	u
CSc1cccc(CNC(=O)CC2C(=O)NCCN2CC(C)(C)C)c1 (configuration not stated)	4.1%	39.8µM*	u	2.7%	1.9%[46.1 µM]	11.3%
COC(=O)CN1C(=O)C(O)(CC(=O)c2ccc(Cl)cc2)c2ccccc21 (configuration not stated)	6.6%	u	x	5.8%	x	-8.5%
OC[C@H]1O[C@H](c2ccccc2)C=C[C@H]1OCc1cccc(Br)c1	x	x	-11.4%[14.2 µM]	x	x	x
C/C=C/C=C/C(=O)N1CC2(CC(c3cccc(NC(=O)CCCCC)c3)=NO2)C[C@H]1C(N)=O (some centres not stated)	6.9%	u	x	u	x	-7.6%
COC(=O)c1ccc(C(=O)OC)c(NC(=O)/C=C/C(=O)O)c1	-13.2%	10µM*	5.4%	-8.4%	0.3%	-1.5%
O=C(CCc1c[nH]c2ccccc12)N1CCCCCCC1	9.0%	-2.4%	17.9%[46.1 µM]	13.2%	0.0%[46.1 µM]	18.2%
Cc1occc1C(=O)NCCc1ccc(Cl)cc1	-11.1%	22.4µM*	-3.0%	13.7%	16.9%	45.0%
O=C(NCc1ccncc1)c1cccc(S(=O)(=O)N2CCc3ccccc32)c1	2.1%	28.2µM*	x	11.2µM*	x	u
